Results filed as inconclusive are left out. Active and inactive are the calls of the source. Unless noted, calls follow the shape of the dose curve; as a rule, active = well fitted curve in the direction sought with a large enough effect in the repeat runs; inconclusive = weak or mixed curves; inactive = no such curve, though single readings can be large; an effect the other way counts as inactive or inconclusive.
What was measured:
[1] = A CellTox Green Cytotoxicity Assay to monitor cytotoxicity in HepG2 cells - 8 hour (AID 1224890); also: nearly all actives have a fitted effect of over 45% in size; also: potency is read from the fitted curve at half-maximal effect
Method in brief: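 Cells and non-lytic dye reagent are dispensed together (600 HepG2 cells/well) and incubated 5 h before DMSO compound transfer. Kinetic fluorescence is then recorded in the same wells during 40 h at 37 C.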

[2] = qHTS assay to identify small molecule antagonists of the estrogen receptor alpha (ER-alpha) signaling pathway using the BG1 cell line in the presence of 0.1 nM 17-beta-estradiol - cell viability counter screen (AID 1259241); also: nearly all actives have a fitted effect of over 40% in size
Method in brief: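 Following 5 days in phenol red-free medium with charcoal-stripped serum, VM7Luc4E2 cells received test compounds alongside 0.1 nM 17beta-estradiol (final) at 37C for 22 hr. Live cells were then quantified via protease-substrate fluorescence.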

[3] = qHTS assay to identify small molecule antagonists of the androgen receptor (AR) signaling pathway using the MDA cell line in the presence of 0.5 nM R1881 - cell viability counter screen (AID 1259242); also: nearly all actives have a fitted effect of over 45% in size
Method in brief: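 Steps: plate MDA-kb2 cells, rest 5 hr at 37C without CO2; pin in compounds in DMSO; add R1881 to 0.5 nM final; incubate 16 hr; add CellTiter-Fluor, 30 min; read fluorescence.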

[4] = target: Estrogen receptor (Homo sapiens) (UniProt P03372); test: qHTS assay to identify small molecule antagonists of the estrogen receptor alpha (ER-alpha) signaling pathway using the BG1 cell line in the presence of 0.1 nM 17-beta-estradiol (AID 1259244); also: nearly all actives have a fitted effect of over 50% in size
Method in brief: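 Antagonist mode: compounds in DMSO are pinned onto VM7Luc4E2 reporter cells, 0.1 nM final 17beta-estradiol is added, and after 22 h at 37C luciferase luminescence is measured with ONE-Glo.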

[5] = qHTS assay to identify small molecule phospholipidosis (PLD) inducers (AID 1259344; active = well fitted curve in the direction sought with a large enough effect; an effect the other way counts as inactive or inconclusive)
Method in brief: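 Read-out is LipidTOX Red fluorescence (ex 595/em 615) imaged in HepG2 cells after 24 h compound exposure at 37 C, with Hoechst nuclear counterstain (ex 352/em 461) allowing per-cell normalisation.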

[6] = qHTS assay to identify small molecule HDAC inhibitors (AID 1259364); also: potency is read from the fitted curve at half-maximal effect;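 also: wild-type HCT-116 cells with endogenous class I/II HDAC activity; nearly all actives have a fitted effect of over 45% in size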; as to activity change, negative = inhibition: top concentration of the series differs between compounds
Method in brief: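 Cells (HCT-116, wild type) are seeded at 1,500 per well, incubated overnight, treated with compound in DMSO for 2 hr, then developed with HDAC-Glo I/II reagent for 30 min at room temperature.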

[7] = qHTS assay to identify small molecule antagonists of the sonic hedgehog signaling (Shh) pathway - cell viability counter screen (AID 1259367); also: nearly all actives have a fitted effect of over 55% in size
Method in brief: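 Fluorescence read-out (CellTiter-Fluor, 1 hr at 37C) taken after 23 hr compound treatment of 3T3 Gli1-Luc cells stimulated with conditioned medium. Cells were seeded at 2,000 per well and pre-incubated 4 hr.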

[8] = qHTS assay to identify small molecule HDAC inhibitors - cell viability counter screen (AID 1259365); also: series mostly up to about 92 µM; nearly all actives have a fitted effect of over 50% in size
Method in brief: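 HCT-116 wild-type, overnight attachment; 2hr drug exposure, 37C; CellTiter-Glo luminescent ATP readout after 30min RT.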

[9] = qHTS assay to identify small molecule agonists of the sonic hedgehog signaling (Shh) pathway - cell viability counter screen (AID 1259366); also: nearly all actives have a fitted effect of over 50% in size
Method in brief: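 Compounds in DMSO were pin-transferred onto 3T3 Gli1-Luc cells that had settled 4hr; plates then stood 24hr at 37C and 5% CO2. One hour before the end, CellTiter-Fluor was added and fluorescence recorded.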
% is scaled to controls: 0 for no effect and ±100 for the full control effect.

Estrogen receptor (Homo sapiens), sequence (P03372 whole entry, looked up): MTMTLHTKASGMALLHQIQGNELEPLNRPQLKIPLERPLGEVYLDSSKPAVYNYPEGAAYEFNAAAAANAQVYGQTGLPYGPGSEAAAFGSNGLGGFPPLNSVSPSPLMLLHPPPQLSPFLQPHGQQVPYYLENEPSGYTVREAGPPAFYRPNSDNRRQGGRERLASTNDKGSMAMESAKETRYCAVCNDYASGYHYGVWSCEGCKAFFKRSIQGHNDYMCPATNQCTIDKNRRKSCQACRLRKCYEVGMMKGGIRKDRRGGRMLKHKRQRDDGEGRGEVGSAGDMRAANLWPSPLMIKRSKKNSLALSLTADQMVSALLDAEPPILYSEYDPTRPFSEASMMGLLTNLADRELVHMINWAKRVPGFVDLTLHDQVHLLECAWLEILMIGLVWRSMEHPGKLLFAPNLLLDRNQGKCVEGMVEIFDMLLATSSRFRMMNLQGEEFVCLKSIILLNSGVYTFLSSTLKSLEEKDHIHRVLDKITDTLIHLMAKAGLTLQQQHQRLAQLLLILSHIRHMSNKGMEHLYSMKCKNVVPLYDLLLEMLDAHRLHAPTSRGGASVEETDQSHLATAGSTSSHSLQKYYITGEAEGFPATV

C[C@H](O)C(=O)Nc1c(I)c(C(=O)NC(CO)CO)c(I)c(C(=O)NC(CO)CO)c1I
inactive: Potency [1] | outcome [2] | outcome [3] | outcome [4] | Potency [5] | Potency [6] | outcome [7]

CCn1cc(C(=O)O)c(=O)c2cc(F)c(N3CCN(C)CC3)cc21
inactive: cytotoxicity increase [1] -10.7% [at 15.8 µM] | activity change, negative = cytotoxicity [2] 1.73% [at 19 µM] | viability change, negative = cytotoxic [3] 1.22% [at 19 µM] | activity change, negative = inhibition [4] 6.79% [at 19 µM] | Potency [5] | activity change, negative = inhibition [6] -0.624% [at 19 µM] | activity change, negative = cytotoxicity [8] 2.46% [at 19 µM] | viability change, negative = cytotoxic [7] 3.37% [at 19 µM]

[O-][N+](=Nc1ccccc1)c1ccccc1
inactive: Potency [1] | outcome [2] | outcome [3] | outcome [4] | Potency [5] | Potency [9] | outcome [7]
active: Potency [6] 9.69 µM

CN(C)CCOC(c1ccc(Cl)cc1)c1ccccn1 (centres undefined)
inactive: Potency [1] | outcome [2] | outcome [3] | outcome [4] | Potency [5] | Potency [6] | outcome [8] | outcome [7]

COC(=O)CCCC(=O)O
inactive: Potency [1] | outcome [2] | outcome [3] | outcome [4] | Potency [6] | outcome [8] | Potency [9] | outcome [7]

Nc1ccn(C2CO[C@H](CO)O2)c(=O)n1 (some centres undefined)
inactive: outcome [2] | outcome [3] | outcome [4] | PLD induction [5] 4.48% [at 7.66 µM] | Potency [6] | Potency [9] | outcome [7]
active: Potency [1] 19 µM

Oc1cc(O)c2c(c1)O[C@H](c1ccc(O)c(O)c1)[C@H](O)C2
inactive: Potency [1] | outcome [2] | outcome [3] | outcome [4] | Potency [5] | Potency [6] | Potency [9] | outcome [7]

CC(=O)c1ccc(C)cc1
inactive: Potency [1] | outcome [2] | outcome [3] | outcome [4] | Potency [6] | outcome [8] | Potency [9] | outcome [7]

CN(C)C(=O)Nc1ccccc1
inactive: Potency [1] | outcome [2] | outcome [3] | outcome [4] | Potency [6] | outcome [8] | Potency [9] | outcome [7]

CCCCCOC(=O)Nc1nc(=O)n([C@@H]2O[C@H](C)[C@@H](O)[C@H]2O)cc1F
inactive: Potency [1] | outcome [2] | outcome [3] | outcome [4] | Potency [5] | Potency [6] | Potency [9] | outcome [7]

CC(C)=CC(=O)O
inactive: Potency [1] | outcome [2] | outcome [3] | outcome [4] | Potency [6] | outcome [8] | Potency [9] | outcome [7]

O=[N+]([O-])c1ccc(CCO)cc1
inactive: Potency [1] | outcome [2] | outcome [3] | outcome [4] | Potency [6] | outcome [8] | Potency [9] | outcome [7]

C=C(C)C1CC=C(C)C(O)C1 (centres undefined)
inactive: Potency [1] | outcome [2] | outcome [3] | outcome [4] | Potency [6] | outcome [8] | Potency [9] | outcome [7]

CCCCOCC(C)OCC(C)O (centres undefined)
inactive: Potency [1] | outcome [2] | outcome [3] | outcome [4] | Potency [6] | outcome [8] | Potency [9] | outcome [7]

CC(C)c1cccc(C(C)C)c1N
inactive: Potency [1] | outcome [2] | outcome [3] | outcome [4] | Potency [6] | outcome [8] | Potency [9] | outcome [7]

CNc1ncnc2nc[nH]c12
inactive: Potency [1] | outcome [2] | outcome [3] | outcome [4] | Potency [6] | outcome [8] | Potency [9] | outcome [7]

CC(=O)CCc1ccc(O)cc1
inactive: Potency [1] | outcome [2] | outcome [3] | outcome [4] | Potency [6] | outcome [8] | Potency [9] | outcome [7]

CC/C=C\CCCCO
inactive: Potency [1] | outcome [2] | outcome [3] | outcome [4] | Potency [6] | outcome [8] | Potency [9] | outcome [7]

CCC(C(=O)NC(N)=O)c1ccccc1 (centres undefined)
inactive: Potency [1] | outcome [2] | outcome [3] | outcome [4] | Potency [5] | Potency [6] | outcome [8] | outcome [7]

C=C(C)C(=O)OCCCCCCCCCCCCCCCCCC
inactive: cytotoxicity increase [1] 0.0012% [at 15.8 µM] | activity change, negative = cytotoxicity [2] 10.5% [at 19 µM] | viability change, negative = cytotoxic [3] 1.71% [at 19 µM] | activity change, negative = inhibition [4] 9.23% [at 19 µM] | activity change, negative = inhibition [6] 1.5% [at 19 µM] | activity change, negative = cytotoxicity [8] 3.83% [at 19 µM] | viability change, negative = cytotoxic [9] -3.3% [at 19 µM] | viability change, negative = cytotoxic [7] -2.33% [at 19 µM]

CCCc1ccc(N)cc1
inactive: Potency [1] | outcome [2] | outcome [3] | outcome [4] | Potency [6] | outcome [8] | Potency [9] | outcome [7]

CC(C)(O)Cc1ccccc1
inactive: Potency [1] | outcome [2] | outcome [3] | outcome [4] | Potency [6] | outcome [8] | Potency [9] | outcome [7]

COC(=O)CCCCCCCCC(=O)OC
inactive: Potency [1] | outcome [2] | outcome [3] | outcome [4] | Potency [6] | outcome [8] | Potency [9] | outcome [7]

CC(C)(C)CC(C)(C)N
inactive: Potency [1] | outcome [2] | outcome [3] | outcome [4] | Potency [6] | outcome [8] | Potency [9] | outcome [7]

O=Cc1ccccc1[N+](=O)[O-]
inactive: Potency [1] | outcome [2] | outcome [3] | outcome [4] | Potency [6] | outcome [8] | Potency [9] | outcome [7]

OC/C=C/c1ccccc1
inactive: Potency [1] | outcome [2] | outcome [3] | Potency [5] | Potency [6] | outcome [8] | Potency [9] | outcome [7]

C(=C(c1ccccc1)c1ccccc1)c1ccccc1
inactive: Potency [1] | outcome [2] | outcome [3] | outcome [4] | Potency [6] | outcome [8] | outcome [7]
